Source: the supplement of paper PMC6555819

Test system: VDR:RXRa (NR concentration 270 nM, RXRa partner concentration 90 nM)
Assay: PBM binding z-score (relative to random genomic background probes); higher = stronger binding; sequences stand for … in GC…GCGATTGACAGCGTAGAATGAAGG
Procedure: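 Protein-binding microarray (Agilent 4x180K custom design, double-stranded 60-nt probes: 5' GC cap, 34-nt variable region, 24-nt constant primer region; full probe sequence given). Purified or IVT nuclear receptor:RXRα heterodimers (3:1 NR:RXRα, mostly 270:90 nM) or homodimers were incubated for 1 h in PBS with 2% milk and no ligand, then detected with Alexa488 antibodies. Fluorescence from o1-orientation probes (~5 replicates averaged) was converted to z-scores against 500 random hg19 background probes. Variable regions are seed direct-repeat (DR0–DR5) sites, all their single-nucleotide variants and half-site ablations.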

Sequence | PBM binding z-score
CCAGACAGGTGAAAGGTAACTCTGTCTGGTACGC | 0.668
CCTACTGGGCCAAGGTCGTTGATCAGTCAAAGCA | 0.505
TCAGACAGGTGAAGGTAACTAAGGTACGCAGTCG | 1.01
ATCTCTAGGTACCCAAGTTCAGTGAATGCCGAAC | 2.1
TATACAGGGTCAAAGGCCAGAGTTCGAATGTCGA | 5.34
CCTACTGGGCCAAAAAGGTGATTGATGCCGATAA | -0.0906
TCTTGTAGATCAAAGTTTAAGAAAGCCGAAGCCT | 0.555
TCTAATAGTTGATTAGGGCAACCGAAACAGCGGA | 0.582
TCATATAGGTAGAGGTGAAAGTCGAACGATATGA | 0.794
TCTTGTAGATCAAAGGTTAAGTAAGCCGAAGCCT | 2.04
CCGTCTGGGGCATAAGGTTACCATAAGCCAGCCC | 0.256
TCAGACAGGTGAAGGTAACCCAGGTACGCAGTCG | 0.641
GATACAGGGTCACCTAGAGGCCAGAGTATGGAAA | 4.76
GATACAGGGTCAGCTAGAGGCAAGAGTATGGAAA | 2.63
ATCTCTAGGTAATCAAGTTCAGTGAATGCCGAAC | 4.21
CAACCAAGGTGAACAAGGTCGTTGATTACTATTC | 5.89
TTACCAAGGCGAAAGGTCGTTGATGCACGCCTTG | 1.65
ACTAGCTGGTCAGCTGAGGTCACACACAATTCGG | 4.56
CGTCAAAGTTCAACTAAAGTAACGTAAAGCACGC | 4.08
ACTATTAGTAGACTTAGGGCAACCGATACGACGC | -0.00967

Sequence | PBM binding z-score
GGAACGAGGGCATGCGAGTTGATAGCATGGCGAT | 2.9
ACTTACGGGCCAACGAGGTTATAGCACGCGTATA | 3.84
CCAGAGAGGTGAGAAGGTAACTCAGCCTCGATTA | 0.23
TATCGGAGGACACGAAGGTCAGAGCTTTCCAGAG | 2.32
CAATCTAGGTCAAGGTCAAAGTCGGTTTGTGCCA | 4.97
ATACCAAGGTGATCGTGAGGTCATTGATACTAAC | 5.31
TTACCAAGGTGAAAGTCGTTGATCCCTCTGTAGA | 0.25
AGAATGACGTTACCAAAGATCAGGGAAACGCTTG | -0.434
GGAACGAGGGCAAAGTTGATACCATCTGTCGACG | 1.48
TGTATTAGTTGAAGGGCAACCGACGAGTCCGTTT | 0.926
ACTAGTTAGTCAGCTGAGGTCACACACAATTCGG | 4.19
CCTACTGGGCCACGAAAGGTCATTGATTCAGTGA | 4.21
CGTCAAAGTTCAACTAACGTAACGTAAAGCACGC | 4.1
TAGCCTAGGTCAATGGGCCAGTATAGTACGCATC | 1.1
CCTACTCGGCCATTCAGAGGTCATTGATCATATG | 4.06
CAGCCTACGTCAGGGCCAGTATAGGAGGAACGTT | -0.587
TCATATAGTTAAAGGTGAAAGTCGAACGATATGA | 1.2
TCATATAGGTAAACAGGTGAAACTCCGTAAGTTA | 1.19
CCTACTGGACCAAAGGTCATTGATTCCAATGCTC | 5
ATCGAAAGGTCGACGAGGTGAGTCTACACCGTTT | 5.5
